The source made the active and inactive calls.
How the values were obtained:
Albumin (Bos taurus) = Albumin (Bos taurus) (UniProt P02769); experiment: compounds binding labelled BSA control protein – biochemical, small-molecule microarray, Alexa647 label, 635/667 nm fluorescence, artefact control for SMM control protein annotation, profiling panel (AID 1118); settings: BSA-A647 binding, fluorescence 635 nm, higher = more signal;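 note: score merges 667 nm emission intensity and signal-to-noise per printed compound spot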
Albumin (Bos taurus), sequence (P02769 whole entry, looked up): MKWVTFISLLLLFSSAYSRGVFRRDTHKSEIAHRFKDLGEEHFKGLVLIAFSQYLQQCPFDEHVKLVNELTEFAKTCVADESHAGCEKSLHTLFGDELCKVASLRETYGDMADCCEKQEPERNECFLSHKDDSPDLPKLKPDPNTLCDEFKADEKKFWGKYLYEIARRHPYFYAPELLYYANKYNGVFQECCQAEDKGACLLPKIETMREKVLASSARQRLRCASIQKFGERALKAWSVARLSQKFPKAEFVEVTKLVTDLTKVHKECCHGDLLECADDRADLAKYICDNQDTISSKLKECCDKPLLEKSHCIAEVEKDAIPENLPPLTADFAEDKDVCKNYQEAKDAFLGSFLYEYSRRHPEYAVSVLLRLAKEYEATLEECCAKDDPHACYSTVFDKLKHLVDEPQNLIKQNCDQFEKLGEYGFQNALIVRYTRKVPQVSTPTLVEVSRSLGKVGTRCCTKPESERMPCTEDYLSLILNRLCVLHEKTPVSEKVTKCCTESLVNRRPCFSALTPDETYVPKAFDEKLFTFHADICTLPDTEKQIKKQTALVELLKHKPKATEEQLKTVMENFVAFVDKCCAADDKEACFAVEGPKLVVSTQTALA

[1] = probe aXIP binding to arrayed compounds – biochemical, NeuroSMM set, 635/667 nm fluorescence, primary screen (AID 1119); settings: small-molecule microarray, higher = more signal, called active from +8 up or from −8 down;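 note: probe is the protein aXip251-270 applied at 1 µg/mL to compound-printed slides; binding of probe to printed compounds measured as 667 nm fluorescence plus signal to noise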
[2] = probe aNOTCH3 binding on compound microarray – biochemical, small-molecule microarray, 635/667 nm fluorescence, primary screen (AID 1120); settings: higher = more signal;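 note: probe is a biotin-tagged antibody raised against NOTCH3 rather than NOTCH3 protein; score merges spot fluorescence near 667 nm with spot signal to noise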
[3] = probe aNOTCH2 binding on compound microarray – biochemical, small-molecule microarray, 635/667 nm fluorescence, primary screen (AID 1121); settings: higher = more signal;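 note: score merges feature fluorescence read at 667 nm with its signal to noise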
[4] = target: Carbonic anhydrase 2 (Homo sapiens) (UniProt P00918); experiment: compounds binding carbonic anhydrase 2 – biochemical, small-molecule microarray, Alexa647-labelled CAII, profiling panel (AID 1122); settings: CAII-A647 binding fluorescence, higher = more signal
[5] = COS7 lysate on small-molecule microarray, probe aHis, 635 nm (AID 1123); settings: COS7 cell lysate, fluorescence, higher = more signal;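 note: z-score combines 667nm fluorescence intensity with signal-to-noise per printed compound spot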
[6] = probe aLAP1 signal on lysate-treated microarray – cell lysate, small-molecule microarray, COS7 lysate, primary screen (AID 1124); settings: probe aLAP1, fluorescence, higher = more signal;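 note: lysate comes from COS7 cells expressing LAP1 and is applied at 0.3 µg/mL; score merges spot fluorescence near 667 nm with signal-to-noise over triplicate slides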
Sam68 (KHDRBS1) = experiment: compounds binding KHDRBS1 protein – biochemical, small-molecule microarray, 635 nm fluorescence, primary screen (AID 1125); settings: higher = more signal;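 note: score merges 667 nm channel intensity with signal to noise over triplicate slides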
[7] = test system: Chordin-like protein 2 (CHRDL2); experiment: compounds binding chordin-like 2 – biochemical, small-molecule microarray, 635 nm fluorescence, primary screen (AID 1126); settings: fluorescence 635 nm, higher = more signal;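 note: printed compound slides probed with Chrdl2 protein at 4 µg/mL for 1 h at 4 C; score merges 667 nm emission intensity with signal to noise over three replicate slides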
[8] = target: Concanavalin-A (Canavalia ensiformis) (UniProt P02866); experiment: compounds binding concanavalin A lectin – biochemical, small-molecule microarray, Alexa647 label, 635 nm, artefact control for SMM control protein annotation, primary screen (AID 1127); settings: ConA-A647 binding fluorescence, higher = more signal;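 note: z combines 667 nm emission intensity with signal-to-noise across three replicate slides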
Concanavalin-A (Canavalia ensiformis), sequence (P02866 whole entry, looked up): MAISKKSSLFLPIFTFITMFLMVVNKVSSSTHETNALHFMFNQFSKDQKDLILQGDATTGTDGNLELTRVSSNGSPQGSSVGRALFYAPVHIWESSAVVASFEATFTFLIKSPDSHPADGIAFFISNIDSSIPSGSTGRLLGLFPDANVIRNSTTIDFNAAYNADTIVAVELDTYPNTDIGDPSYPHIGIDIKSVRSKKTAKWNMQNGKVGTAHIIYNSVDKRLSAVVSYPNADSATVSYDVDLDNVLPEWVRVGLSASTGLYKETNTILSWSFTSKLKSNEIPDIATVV

SMILES | composite z-score (Albumin (Bos taurus)) | composite Z-score [1] | composite z-score [2] | composite z-score [3] | composite z-score [4] | composite z-score [5] | composite z-score [6] | composite z-score (Sam68 (KHDRBS1)) | composite z-score [7] | composite z-score [8]
Cc1cc(C)c(C(O)C2C=CC3C(=O)N(c4ccccc4)C(=O)C3N2Nc2ccccc2)c(C)c1 (stereo not given) | 0.767 | 0.0805 (inactive) | 0.236 | 0.294 | 0.781 | 2.13 | 0.0109 | 1.3 | -0.194 | 1.18
CC[C@@H]1[C@@H]2C3C(=O)N(CC)C(=O)C3CC(=O)[C@@H]2[C@H](c2ccc(C)cc2)N1S(=O)(=O)c1ccc(C)cc1 (stereo not given in full) | 0.701 | -0.304 (inactive) | 0.0077 | 0.131 | 0.749 | 2.61 | 1.64 | 1.34 | -0.337 | 0.876
COC(=O)[C@@]1(Cc2ccc(F)cc2)[C@@H]2[C@@H](CC(=O)[C@H]2CC(=O)C(=O)N2CCCC2)CN1C(=O)c1ccccc1 | 1.08 | 0.304 (inactive) | 0.506 | 0.239 | 0.603 | 3.17 | 0.552 | 1.3 | -0.232 | 1.16
CCOC(=O)C1=CC[C@@H](c2ccccc2)N(S(=O)(=O)c2ccc(C)cc2)[C@H]1C=C(C)C | 0.856 | 0.325 (inactive) | 0.31 | -0.0209 | 0.491 | 2.14 | 0.149 | 1.3 | 0.542 | 0.947
CCOC(=O)C[C@H]1[C@H](OC(=O)c2ccc(C(=O)c3ccccc3)cc2)[C@@H](NC(=O)C2CCCCC2)c2cc(OCCCO)ccc2N1C(=O)Cc1ccc(OC)cc1 | 0.442 | 0.442 (inactive) | 0.18 | 0.208 | 0.106 | 0.954 | 1.04 | 0.693 | 0.386 | 0.312
COC(=O)[C@H]1N=C(c2ccc(OCCCO)cc2)O[C@H]1c1ccccc1CN=[N+]=[N-] | 0.394 | -0.391 (inactive) | 0.23 | -0.0174 | 0.41 | 1.78 | 0.427 | 0.0826 | -0.935 | 0.8
CCCC=C(CCC)[C@@H](NC(=O)Cc1ccccc1)c1ccc(C(=O)OC)cc1 | 0.506 | 0.0119 (inactive) | 0.934 | 0.0754 | 0.405 | 1.69 | 0.615 | 0.844 | 0.549 | 0.31
COC(=O)c1c(CC[C@@H](CO)NC(=O)N[C@@H](C)Cn2cc(C3(O)CCCC3)nn2)oc(C(C)=O)c1C(=O)OC | 0.815 | 0.42 (inactive) | 0.276 | -0.204 | 0.672 | 2.66 | 0.0377 | 0.481 | -0.425 | 0.484
C=CCC(OC(C)=O)[C@@H]1[C@@H](N(Cc2ccc(-c3ccccc3)cc2)C(=O)c2cccc3ccccc23)c2cc(OCCCO)ccc2N1C(=O)c1ccc2ccccc2n1 (stereo not given in full) | 0.028 | -0.119 (inactive) | 0.0306 | -0.16 | 0.212 | 0.621 | 0.546 | -0.168 | 0.165 | -0.0782
O=C1O[C@H](c2ccccc2)[C@H](c2ccccc2)N2[C@H]1[C@@H](C(=O)N1CCCCCCC1)[C@]1(C(=O)Nc3ccc(C#CCCO)cc31)[C@H]2c1ccc(OCCO)cc1 | 0.853 | 10.2 (active) | 2.34 | 1.12 | 1.11 | 5.12 | 1.12 | 1.37 | 1.62 | 1.19
COc1ccc([Si](C)(C)[C@@H]2[C@@H](CCO)O[C@]3(C(=O)N(Cc4ccccc4)c4ccc(N5CCCCC5=O)cc43)[C@H]2C)cc1 | 0.375 | -0.364 (inactive) | 0.924 | -0.108 | 0.08 | 0.72 | 0.0284 | 1.31 | 0.212 | 1.12
CCOC(=O)C[C@H]1[C@H](OC(=O)Cc2ccc3c(c2)OCO3)[C@@H](NC(=O)c2ccccc2)c2cc(OCCCO)ccc2N1C(=O)c1ccc2ccccc2n1 | 0.645 | 0.375 (inactive) | -0.226 | -0.147 | 0.08 | 0.526 | -0.145 | 0.679 | 0.127 | 1.1
CC(C)[Si](C#C[Si](C(C)C)(C(C)C)C(C)C)(O[C@H](C)c1cn(Cc2cccc(Cl)c2)nn1)C(C)C | 0.811 | -0.596 (inactive) | -0.0647 | -0.147 | 0.554 | 0.842 | -0.34 | 1.28 | 0.226 | 0.8
COCCCNC(=O)[C@@H]1c2ccccc2C(=O)N(c2ccc(C)cn2)[C@H]1c1ccc(CO)cc1 | -0.767 | 0.567 (inactive) | -0.644 | -0.18 | 0.0072 | -0.908 | -0.721 | -1.42 | -2.03 | -0.482
CCCCCCCCCCC(O)C1C=CC2C(=O)NC(=O)C2N1Nc1ccccn1 (stereo not given) | 0.616 | -0.118 (inactive) | 0.0159 | 0.0118 | 0.287 | 1.85 | -0.0065 | -0.182 | -0.9 | 0.709
COc1cc(NN2C(C(O)c3ccc(I)cc3)C=CC3C(=O)N(C)C(=O)C32)cc(OC)c1OC (stereo not given) | -0.166 | 0.466 (inactive) | 0.163 | 0.0586 | 0.783 | 1.63 | 0.189 | 0.144 | -0.946 | 0.0133

SMILES | composite z-score (Albumin (Bos taurus)) | composite Z-score [1] | composite z-score [2] | composite z-score [3] | composite z-score [4] | composite z-score [5] | composite z-score [6] | composite z-score (Sam68 (KHDRBS1)) | composite z-score [7] | composite z-score [8]
O=C1NC(=O)C2C1C=CC(C(O)c1ccc(-c3ccccc3)s1)N2Nc1ccccn1 (stereo not given) | 0.781 | -1.39 (inactive) | -0.115 | 0.11 | 0.91 | 0.978 | 1.22 | 0.105 | 0.398 | 0.83
CCCCC=C[C@@H](NC(=O)CCc1ccccc1)c1ccccc1 | 0.585 | 1.46 (inactive) | 0.23 | 0.0409 | 0.689 | 2.37 | 0.785 | 1.2 | 0.0782 | 1.12
COCCOC(=O)N1C(=O)[C@@]2(c3cc(C#CC4(O)CCCCCC4)ccc31)[C@H](C(=O)N1CCc3cc(OC)c(OC)cc3C1)[C@H]1C(=O)O[C@H](c3ccccc3)[C@H](c3ccccc3)N1[C@@H]2c1ccccc1OCCO | -0.499 | 0.141 (inactive) | 0.382 | 0.0521 | 0.435 | 0.29 | 0.221 | 1.29 | 1.02 | 1.17
C[C@@H]1ON(c2ccccc2)[C@H](c2ccccc2)[C@H]1C(=O)N1C(=O)OC[C@H]1Cc1ccccc1 | 0.215 | 0.477 (inactive) | -0.0057 | -0.14 | 0.303 | 0.514 | -0.0985 | 0.885 | 0.447 | 0.603
Cc1cc(C)c(C(O)C2C=CC3C(=O)N(c4ccccc4)C(=O)C3N2Nc2ccc([N+](=O)[O-])cc2)c(C)c1 (stereo not given) | 1.06 | -0.909 (inactive) | 0.418 | 0.149 | 0.643 | 2.79 | 0.893 | 1.3 | -0.224 | 1.19
OCCCC1=CC(c2cccs2)N(Cc2cccc(OC(F)(F)F)c2)CC1 (stereo not given) | 0.659 | -0.0774 (inactive) | -0.147 | 0.072 | 0.389 | 0.0426 | 0.144 | -0.184 | -0.258 | -0.659
COc1ccc([Si](C)(C)[C@H]2[C@H](CCn3cc(CCO)nn3)O[C@@]3(C(=O)N(Cc4cccc(N5C(=O)c6cccc7cccc5c67)c4)c4ccccc43)[C@@H]2C)cc1 | 0.451 | 0.525 (inactive) | 0.0311 | -0.0974 | 0.584 | 0.791 | 1.65 | 1.22 | 0.438 | 1.11
[N-]=[N+]=NCc1ccccc1[C@H]1OC(c2ccc(OCCCO)cc2)=N[C@@]1(Cc1ccccc1N=[N+]=[N-])C(=O)N1CCCCC1 | -0.0584 | -0.202 (inactive) | 0.374 | 0.104 | 0.559 | 2.97 | 0.608 | 1.29 | 0.0975 | 0.988
CN(C)C(=O)[C@@]1(CCC(=O)OC(C)(C)C)N=C(c2ccc(OCCCO)cc2)O[C@H]1c1ccccc1N=[N+]=[N-] | 1.03 | 0.0421 (inactive) | 0.315 | -0.0129 | 0.812 | 3.31 | 1.25 | 1.3 | -0.18 | 1.11
COC(=O)c1ccc(OC)c(/C=C\CC(CCc2ccccc2)OC(=O)c2ccncc2)c1 (stereo not given) | -0.805 | 0.302 (inactive) | -0.26 | -0.225 | 0.388 | 0.721 | 0.863 | 0.0029 | 1.52 | -0.363
CCCNC(=O)[C@@H]1c2ccccc2C(=O)N(CC23CC4CC(CC(C4)C2)C3)[C@H]1c1ccc(CO)cc1 | 0.472 | 0.39 (inactive) | 0.0702 | 0.0521 | 0.395 | 1.98 | 0.12 | 1.29 | 0.781 | 1.09
O=C1N(Cc2ccccc2)c2ccccc2[C@H]2OC(c3ccc(OCCCO)cc3)=N[C@@]12CCS(=O)(=O)c1ccccc1 | 0.273 | -0.313 (inactive) | 0.0538 | -0.112 | 0.692 | 2.83 | 0.948 | 1.29 | 0.376 | 0.54
CCN(CC)c1ccc(N2CC=CC34O[C@@H]5/C=C\CCCOC(=O)C5[C@H]3C(=O)N(CCCCCO)[C@@H]4C2=O)cc1 (stereo not given in full) | 0.567 | 0.226 (inactive) | -0.402 | -0.198 | 0.342 | -0.343 | 0.0397 | -1.83 | -1.2 | -0.518
COCCCNC(=O)[C@]1(CCS(=O)(=O)c2ccccc2)N=C(c2ccc(OCCCO)cc2)O[C@@H]1c1ccccc1 | 0.88 | -0.263 (inactive) | 0.558 | 0.284 | 0.751 | 2.99 | 1.75 | 1.3 | 0.0923 | 1.1
CN(C)C(=O)[C@@]1(Cc2ccccc2N=[N+]=[N-])N=C(c2ccc(OCCCO)cc2)O[C@H]1c1ccccc1N=[N+]=[N-] | 0.89 | 0.167 (inactive) | 0.277 | 0.083 | 0.565 | 1.65 | 0.372 | 1.33 | 0.325 | 0.819
